The whole screen tested about 16,000 compounds, of which about 5,700 (36%) were called active. Inconclusive results (about 24%) are left out. Calls come from the whole dose curve; as a rule, active = well fitted curve in the direction sought with a large enough effect; inconclusive = small, poorly fitted or top-dose-only effect, or effect the other way; inactive = no such curve, though single readings can be large or run the other way. This is one part of the list. Peptide text beside a SMILES is read from it.
molecular target: Cytochrome P450 1A2 (Homo sapiens) (UniProt P05177); assay: Cytochrome panel assay with activity outcomes; details: recombinant CYP, pro-luciferin dealkylation, luminescence, p450-cyp1a2; series mostly up to 57.1 µM
% is set by controls: 0 for no effect and ±100 for the full control effect.

Cytochrome P450 1A2 (Homo sapiens), sequence (P05177 whole entry, looked up): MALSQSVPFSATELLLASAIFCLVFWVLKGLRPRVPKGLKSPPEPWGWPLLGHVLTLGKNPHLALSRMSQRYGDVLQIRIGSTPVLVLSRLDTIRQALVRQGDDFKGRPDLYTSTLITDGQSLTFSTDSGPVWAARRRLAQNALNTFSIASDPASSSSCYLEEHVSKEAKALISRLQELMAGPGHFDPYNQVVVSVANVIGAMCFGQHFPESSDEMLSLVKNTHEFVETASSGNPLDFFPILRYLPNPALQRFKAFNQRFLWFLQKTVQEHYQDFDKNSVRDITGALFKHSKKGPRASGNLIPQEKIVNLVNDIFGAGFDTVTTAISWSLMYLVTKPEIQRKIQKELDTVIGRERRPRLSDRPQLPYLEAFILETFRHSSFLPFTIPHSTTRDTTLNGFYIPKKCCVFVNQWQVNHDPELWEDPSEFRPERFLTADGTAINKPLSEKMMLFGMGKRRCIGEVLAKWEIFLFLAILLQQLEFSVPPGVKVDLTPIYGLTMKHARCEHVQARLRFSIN

activity, negative = inhibition, inactive:
OCCN(CCO)c1ncnc2nc[nH]c12 -9.2% [at 11.4 µM]
CN(Cc1cnc2nc(N)nc(N)c2n1)c1ccc(C(=O)N[C@H](CCC(=O)O)C(=O)O)cc1 -7.75% [at 25.6 µM]
N=c1nc(N)nc(N)n1-c1ccc(S(N)(=O)=O)cc1 -3.8% [at 2.29 µM]
Cc1ccc(C(N)=Nc2ccccc2)cc1 -14.7% [at 11.4 µM]
CC(=O)[C@@]1(O)CC[C@H]2[C@H]3C[C@@H](C)C4=CC(=O)C=C[C@]4(C)[C@@]3(F)[C@@H](O)C[C@]21C -14.8% [at 25.6 µM]
NC[C@H]1O[C@H](n2cnc3c(N)ncnc32)C[C@@H]1O -9.51% [at 11.4 µM]
NC(N)=N[C@@H]1C(O)[C@H](N=C(N)N)[C@@H](O)C(O)[C@H]1O (some centres undefined) -4.87% [at 2.29 µM]
Nc1nc(-c2cccnc2)cc(-c2cc(-c3cccnc3)nc(N)n2)n1 -15.9% [at 2.29 µM]
O=C(O)CSc1ncccc1[N+](=O)[O-] 2.52% [at 11.4 µM]
C/C(CCN1CCCc2nc(C)c(C)cc21)=N\OC[C@@H](C)[C@H](OCc1ccccc1)C(C)C -3.05% [at 11.4 µM]
CCN1C(=O)[C@H]2[C@H]3[C@H](O)[C@H](O)C/C(=N/O[C@@H]4O[C@@H](COC(C)=O)[C@@H](OC(C)=O)[C@@H](OC(C)=O)[C@H]4OC(C)=O)[C@H]3CC[C@@H]2C1=O -5.44% [at 11.4 µM]
O=C(NCc1cccnc1)[C@@H]1[C@@H](C(=O)O)[C@H]2CC[C@@H]1O2 -11% [at 11.4 µM]
COc1ccc(COC(=O)N/N=C2/C[C@@H](O)[C@@H](O)[C@@H]3[C@@H]4C(=O)N(C(C)(C)C)C(=O)[C@H]4CC[C@H]23)cc1 -10.2% [at 11.4 µM]
O=C(O)c1ccccc1-c1ccccc1C(=O)Nc1ccc2c(c1)Cc1ccccc1-2 -7.14% [at 2.29 µM]
O=C(O)c1c[nH]c2cc(OCc3ccccc3)ccc2c1=O -19.1% [at 11.4 µM]

AC50, inactive:
NC[C@@H]1O[C@H](O[C@@H]2[C@H](O[C@@H]3O[C@H](CO)[C@@H](COC[C@H]4O[C@@H](CN)[C@@H](O)[C@@H](O)[C@@H]4N)[C@@H]3O)[C@@H](O)[C@@H](N)C[C@H]2N)[C@@H](N)[C@H](O)[C@@H]1O
Cc1c(NC(=O)Cn2ccc([N+](=O)[O-])n2)c(=O)n(-c2ccccc2)n1C
COCC(=O)N1CCC[C@@]2(CCN(c3ncccn3)C2)C1
Cc1sc2ccccc2[n+]1CCC(C)S(=O)(=O)[O-] (centres undefined)
COc1ccc2c(c1)c(CC(=O)OCC(=O)O)c(C)n2C(=O)c1ccc(Cl)cc1
C[C@H](NC[C@H](O)CP(=O)(O)Cc1ccccc1)c1ccc(Cl)c(Cl)c1
O=C(NNC(=S)Nc1ccccc1)C1CC1
O=C(NN=C1C2CC3CC(C2)CC1C3)c1ccncc1
O=C(c1cc(C(F)(F)F)cc(C(F)(F)F)c1)N1CCC[C@@]2(CCN(c3ccncc3)C2)C1
C[C@@]12CCC(=O)C=C1CC[C@@H]1[C@@H]2[C@H](O)C[C@]2(C)[C@@H]1CC[C@]2(O)C(=O)CO
CO[C@H]1[C@H](O[C@H]2O[C@@H](C)[C@@H](O[C@@H]3C[C@](C)(O)[C@H](OC(=O)CC(C)C)[C@H](C)O3)[C@@H](N(C)C)[C@@H]2O)[C@@H](CC=O)C[C@@H](C)[C@@H](O)/C=C\C=C/C[C@@H](C)OC(=O)C[C@H]1OC(C)=O
C1CCC(N=C(NC23CC4CC(CC(C4)C2)C3)N2CCOCC2)CC1
Cc1c(NC(=S)/C=C2\N(C)c3ccccc3C2(C)C)c(=O)n(-c2ccccc2)n1C
CC(=O)[C@@H]1CC[C@@H]2[C@@H]3C[C@H](C)C4=CC(=O)CC[C@@]4(C)[C@H]3[C@H](O)C[C@]21C
COc1ccc(C(=O)N2CCC[C@@]3(CCN(Cc4ccc(C#N)cc4)C3)C2)cc1
COc1cc(/C=C2/C(=N)N3OC(C)=CC3=NC2=O)ccc1OCCOc1ccc(C)cc1
CS(=O)(=O)N1CCC2(CCN(Cc3nccs3)CC2)CC1
CN(C)c1ncc2nc(-c3cccc(C#N)c3)c(=O)n(CCC#N)c2n1
COC(=O)C(CC(C)C)NC(=O)C(N)Cc1ccccc1 (stereo not drawn) (H-Phe-Leu-OMe; configuration not given here)
CCOC(=O)CCCNC(=O)CCCNC(=O)C(c1ccccc1)c1ccccc1
CC(C)Cc1ccc([C@H](C)C(=O)O)cc1
O=C(c1ccccc1)c1ccc2nc(-c3ccc(NC(=O)c4ccccc4F)cc3)[nH]c2c1
CCn1c(SCC(=O)NC2CCCc3ccccc32)nnc1-c1cccs1 (centres undefined)
CCCCCCCCCCCC(=O)O[C@H](CC(=O)O)C[N+](C)(C)C
C[N+](C)(C)CC[N+]1(C)Cc2c(Cl)c(Cl)c(Cl)c(Cl)c2C1
CC(NC(=O)Cn1cnc([N+](=O)[O-])n1)c1ccccc1 (centres undefined)
CC1=C(C(=O)O)N2C(=O)C(NC(=O)c3ccn(C)n3)C2SC1 (centres undefined)
C[C@@]1(C(NC(=O)c2ccccc2)c2ccc(-c3ccccc3)cc2)C[C@H]1C1CCCCC1 (some centres undefined)
O=C(c1cccc(F)c1)N1CCC2(CCCN(Cc3ccccc3)C2)CC1
CC(=O)Nc1ccc(S(=O)(=O)N=S(C)C)cc1
CC(Sc1nc(NCc2ccccc2)nc(N(C)C)n1)C(=O)Nc1ccccc1 (centres undefined)
COc1ccccc1-c1cncnc1NCCNC(C)=O
Nc1ccc(N2C(=O)c3ccccc3C2=O)c(Cl)c1
CC(C)Cn1c(C(C)C)nc([N+](=O)[O-])c1S(=O)(=O)c1ccc(F)cc1
O=C(NCc1ccc(F)cc1)C(c1ccncc1)N(C(=O)c1csnn1)C1CC1 (centres undefined)
COc1ccc(-c2nc3cnc(N4CCN(C)CC4)nc3n(CCc3ccccc3)c2=O)cc1
Oc1cc2c(c(Cl)c1O)CCNC[C@H]2c1ccccc1

AC50, active:
O=C(CSCc1c(F)cccc1Cl)NCC1CCCO1 (centres undefined) 15.8 µM
COc1nc(Oc2ccc(/C=N/O)cc2)nc(N(C)C)n1 0.447 µM
COc1cccc(-c2cc(=O)c3ccccc3o2)c1N 0.2 µM
CS(=O)(=O)Nc1cccc(-c2cncnc2Nc2ccc(F)cc2)c1 5.01 µM
CC(C)(C)C(=O)N1CCc2cc(-c3csc(N)n3)ccc21 7.08 µM
COC(=O)c1cccc(C(=O)Nc2ccc(C)cc2)n1 1 µM
N#Cc1c(NC(=O)C2CC(c3ccccc3Cl)=NO2)sc2c1CCC2 (centres undefined) 3.55 µM
O=C(NCc1ccc2c(c1)OCO2)C1CC(c2cccc(Br)c2)=NO1 (centres undefined) 2 µM
CCn1c(/C=C2/C(=O)N(C)c3ccccc32)nc2ccccc2c1=O 1 µM
CN(C)c1ccc(N=Cc2nc(-c3ccccc3)oc2O)cc1 0.398 µM
CCCCC(=O)Nc1ccc(C)c(O)c1 3.55 µM
CN(C)Cc1ccccc1-c1nc(NCc2ccccc2)c2ccccc2n1 1.26 µM
COc1ccc([N+](=O)[O-])cc1NCc1ccccc1C 2.82 µM
COc1ccc2[nH]cc(CCNc3cc(-c4ccccc4OC)ncn3)c2c1 1.58 µM
COC(=O)CSc1ccc2nnc(-c3ccc(F)cc3)n2n1 1.58 µM
COc1ccccc1CNc1cc(-c2ccccc2C)ncn1 5.01 µM
COc1ccc2[nH]cc(CCNc3nc(-c4ccoc4)nc4ccccc34)c2c1 0.398 µM
O=c1[nH][nH]c(C(F)(F)F)c1C=Nc1ccccc1 4.47 µM
COc1ccc(NC(=O)CSc2nc(C)c3c(c2C#N)CCCC3)cc1 2.51 µM
O=C(OCc1ccccc1)/C(=C/c1ccc(Cl)cc1)NC(=O)c1ccccc1Cl 0.891 µM
COc1ccccc1NC(=O)c1cnc2n(c1=O)CCS2 2.24 µM
O=C1CSc2ccc(C(=O)NCCC3=CCCCC3)cc2N1 3.16 µM
COc1cccc(Nc2ncc3ncc(=O)n(CCC#N)c3n2)c1 1 µM
O=C(C1CCCCC1)N1CC(=O)N2CCc3ccccc3[C@@H]2C1 10 µM
COc1ccc2[nH]cc(CCNc3ncncc3-c3c(C)noc3C)c2c1 12.6 µM
COCCn1c(=O)c(-c2ccc(F)c(F)c2)nc2cncnc21 0.251 µM
Cc1ccc(N=C/C(C(=O)C(F)(F)F)=C(\O)c2cccs2)cc1 12.6 µM
Oc1ccccc1-c1nnc(-c2ccc(C(F)(F)F)cc2)o1 5.01 µM
COc1cccc(Cn2c(=O)cnc3cnc(Oc4cccc(Cl)c4)nc32)c1 12.6 µM
c1ccc(-c2ccc(N3CC4(CCNCC4)C3)cc2)cc1 15.8 µM
O=C(Nc1ccc(Cl)cc1)OCCn1nnnc1C(c1ccccc1Cl)N1CCOCC1 (centres undefined) 15.8 µM
CN(C)C(=O)c1ccc(-c2ccc3ncnc(Nc4ccccc4)c3c2)cc1 15.8 µM
C/C(=N/NS(=O)(=O)c1ccc(C)cc1)c1cccc(NC(=O)c2cccc(Cl)c2)c1 14.1 µM
COC(=O)C1Cc2c([nH]c3ccccc23)CN1 (centres undefined) 0.398 µM
Cc1cc(=O)[nH]c2ccccc12 15.8 µM
CC1CC2(CCCCC2)N2C(=O)C(=O)c3cccc1c32 (centres undefined) 2.24 µM
CCC[C@H]1C(=O)N2C(N(C)C)=Nc3ccc(C)cc3N2C1=O 1.58 µM
COc1ccccc1-c1nc(N2CCOCC2)c2ccccc2n1 0.501 µM
COc1ccc2[nH]cc(CCNc3ncncc3-c3cccc(NS(C)(=O)=O)c3)c2c1 12.6 µM
COc1ccc(C(=O)c2ccccc2)cc1Br 10 µM
CC12CCC(C(=O)Nc3cccc4ccccc34)(C1Br)C2(C)C (centres undefined) 22.4 µM
CC(C)(C)C(=O)Nc1ccnc(-c2cccnc2)n1 2.24 µM
